Measured potencies and affinities stand elsewhere.
Tests used:
Staphylococcus aureus = conditions: Concentration 32 ug.mL-1;; ASSAY_TEST Inhibition of Bacterial Growth; detection method Absorption (OD600); MEDIA CAMHB; plate type 384well; NBS; CORNING #3640; time 18 hr
Escherichia coli = conditions: Concentration 32 ug.mL-1;; ASSAY_TEST Inhibition of Bacterial Growth; detection method Absorption (OD600); MEDIA CAMHB; plate type 384well; NBS; CORNING #3640; time 18 hr

| SMILES | Inhibition (Staphylococcus aureus) [%] | Inhibition (Escherichia coli) [%] |
| --- | --- | --- |
| COc1ccc(NC(=O)Cn2nc3c(Sc4ccccc4)nccn3c2=O)cc1Cl | -4.6 | -4.12 |
| COc1ccc(-c2cc3c4nnc(SCC(=O)Nc5cccc(C#N)c5)n4ccn3n2)cc1 | 1.06 | -0.96 |
| CCOc1ccc(-n2ccn3c(SCC(=O)c4ccc(OC)cc4)nnc3c2=O)cc1 | 15.17 | -3.52 |
| COC(=O)c1ccc(CN(c2cccc(F)c2)S(=O)(=O)c2ccc3nncn3c2)o1 | 9.42 | -3.46 |
| COc1cccc(Cn2nc3n(CCC(=O)NC4CCCCC4)c(=O)c4ccccc4n3c2=O)c1 | 6.84 | -3.05 |
| CCC(Sc1nnc2c(=O)n(-c3ccc(C)c(C)c3)ccn12)C(=O)Nc1ccccc1C (centres undefined) | 13.17 | -4.12 |
| CCCCOc1ccc(-c2cc3c4nnc(SCC(=O)NCc5ccc(C)cc5)n4ccn3n2)cc1 | 2.78 | -5.47 |
| O=C(Cn1nc2c(N3CCOCC3)nccn2c1=O)NCc1cccc(C(F)(F)F)c1 | 16.25 | -1.74 |
| CC(C)Cn1c(=O)c2sccc2n2c(=O)n(Cc3ccc(Br)cc3)nc12 | 2.7 | -6.62 |
| O=C(Cn1nc2c(SCc3ccccc3)nccn2c1=O)NCc1ccc(Cl)cc1 | -0.34 | -19.62 |
| CCc1nnc2ccc(S(=O)(=O)N(Cc3ccc(F)cc3)c3ccccc3)cn12 | -1.95 | -12.51 |
| COc1cccc(CN(c2ccc(F)c(F)c2)S(=O)(=O)c2cccn3c(C)nnc23)c1 | 17.08 | 2.94 |
| CCOc1ccc(-n2ccn3c(SCC(=O)Nc4cccc(CC)c4)nnc3c2=O)cc1 | -2.86 | -8.29 |
| Cc1ccc(C)c(Cn2nc3n(CC(C)C)c(=O)c4sccc4n3c2=O)c1 | 12.61 | 1.72 |
| CCCCN(C)c1ccc2nnc(CCc3nc(-c4cc(OC)cc(OC)c4)no3)n2n1 | -6.16 | -4.97 |
| Cc1ccc(-c2cc3c4nn(CC(=O)Nc5ccccc5C)c(=O)n4ccn3n2)cc1C | 5.58 | 2.13 |
| CCCCn1c(=O)c2sccc2n2c(CCC(=O)NCCC34CC5CC(CC(C5)C3)C4)nnc12 | 7.09 | 0.44 |
| COc1ccc(NC(=O)Cn2nc3c4cc(-c5ccc(C)c(C)c5)nn4ccn3c2=O)cc1Cl | -7.37 | 0.15 |
| COc1cc(NC(=O)Cn2nc3c4c5c(sc4ncn3c2=O)CCCC5)cc(OC)c1 | -0.84 | -8.54 |

| SMILES | Inhibition (Staphylococcus aureus) [%] | Inhibition (Escherichia coli) [%] |
| --- | --- | --- |
| O=C(Cn1nc2ccc(SCc3ccc(Cl)cc3)nn2c1=O)Nc1ccc(F)c(F)c1 | -1.34 | -2.62 |
| CCOc1ccccc1NC(=O)Cn1nc2c3cc(-c4ccc(Cl)cc4)nn3ccn2c1=O | 6.48 | 1.3 |
| Cc1cc2nn(CC(=O)Nc3ccc(F)cc3F)c(=O)n2c(Nc2ccc(F)c(C)c2)n1 | 5.82 | -5.59 |
| O=c1n(Cc2c(F)cccc2Cl)nc2ccc(-c3ccccc3)nn12 | 7.33 | 0.7 |
| Cc1cc(C)c(NC(=O)Cn2nc3ccc(Sc4cccc(F)c4)nn3c2=O)c(C)c1 | 3.74 | -5.92 |
| CSc1ccc(CNC(=O)Cn2nc3c(Oc4ccc(C)cc4)nccn3c2=O)cc1 | -14.59 | -5.13 |
| CCc1nnc2c(S(=O)(=O)N(Cc3ccc(C)cc3)c3ccc(C(C)C)cc3)cccn12 | 16.04 | -0.02 |
| COc1ccccc1-n1ccn2c(SCc3cc(C)ccc3C)nnc2c1=O | 12.05 | -5.03 |
| O=c1c2nnc(SCc3cccc(F)c3)n2ccn1-c1ccc(Br)cc1 | 15.11 | -3.12 |
| Cc1ccc(-c2cc3c4nnc(CCC(=O)N5CCC(Cc6ccccc6)CC5)n4ccn3n2)cc1C | 10.73 | 2.4 |
| CCCc1ccc(S(=O)(=O)Nc2ccc3nncn3n2)cc1 | 16.11 | 2.74 |
| Cc1c(Cl)cccc1-n1ccn2c(SCC(=O)c3c[nH]c4ccccc34)nnc2c1=O | -2.75 | -4.84 |
| COc1ccccc1-n1ccn2c(SCc3cccc(Cl)c3)nnc2c1=O | -2.16 | -0.92 |
| O=c1c2sccc2n2c(=O)n(Cc3cccc(Cl)c3)nc2n1Cc1cccs1 | 18.24 | -5.83 |
| COc1cccc(-n2ccn3c(SCC(=O)Nc4cc(Cl)ccc4OC)nnc3c2=O)c1 | 8.75 | -1.77 |
| Cc1cccc(CN(c2cc(C)cc(C)c2)S(=O)(=O)c2cccn3c(C)nnc23)c1 | 6.42 | -0.75 |
| CCC(C)NC(=O)Cn1nc2n(CC(C)C)c(=O)c3ccc(C(=O)NC4CCCCC4)cc3n2c1=O (centres undefined) | 7.36 | -3.14 |
| COc1cccc(-n2ccn3c(SCC(=O)NCc4ccc(Cl)cc4)nnc3c2=O)c1 | 10.06 | -3.71 |

Reference: ChEMBL document CHEMBL4513146, “CO-ADD screening of Karazin Kharkiv National University (Ukraine) compounds”
